Data on 15 molecules can be found in PubChem BioAssay AID588354 (The Scripps Research Institute Molecular Screening Center, 2011).

SMILES strings stand for the structures. Hit rate of the full screen: of about 360,000 compounds, about 430 (0.12%) were called active.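 Rule for the calls: active = inhibition above the campaign mean plus 3 SD, with each screening campaign given its own cutoff (cut at about 60% in these data); inactive = the rest.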 The sample as a whole holds a higher share of actives than the screen did.

Chain of Nuclear receptor coactivator 1 (Homo sapiens) (Q15788 whole entry, looked up, the tested form may be a part): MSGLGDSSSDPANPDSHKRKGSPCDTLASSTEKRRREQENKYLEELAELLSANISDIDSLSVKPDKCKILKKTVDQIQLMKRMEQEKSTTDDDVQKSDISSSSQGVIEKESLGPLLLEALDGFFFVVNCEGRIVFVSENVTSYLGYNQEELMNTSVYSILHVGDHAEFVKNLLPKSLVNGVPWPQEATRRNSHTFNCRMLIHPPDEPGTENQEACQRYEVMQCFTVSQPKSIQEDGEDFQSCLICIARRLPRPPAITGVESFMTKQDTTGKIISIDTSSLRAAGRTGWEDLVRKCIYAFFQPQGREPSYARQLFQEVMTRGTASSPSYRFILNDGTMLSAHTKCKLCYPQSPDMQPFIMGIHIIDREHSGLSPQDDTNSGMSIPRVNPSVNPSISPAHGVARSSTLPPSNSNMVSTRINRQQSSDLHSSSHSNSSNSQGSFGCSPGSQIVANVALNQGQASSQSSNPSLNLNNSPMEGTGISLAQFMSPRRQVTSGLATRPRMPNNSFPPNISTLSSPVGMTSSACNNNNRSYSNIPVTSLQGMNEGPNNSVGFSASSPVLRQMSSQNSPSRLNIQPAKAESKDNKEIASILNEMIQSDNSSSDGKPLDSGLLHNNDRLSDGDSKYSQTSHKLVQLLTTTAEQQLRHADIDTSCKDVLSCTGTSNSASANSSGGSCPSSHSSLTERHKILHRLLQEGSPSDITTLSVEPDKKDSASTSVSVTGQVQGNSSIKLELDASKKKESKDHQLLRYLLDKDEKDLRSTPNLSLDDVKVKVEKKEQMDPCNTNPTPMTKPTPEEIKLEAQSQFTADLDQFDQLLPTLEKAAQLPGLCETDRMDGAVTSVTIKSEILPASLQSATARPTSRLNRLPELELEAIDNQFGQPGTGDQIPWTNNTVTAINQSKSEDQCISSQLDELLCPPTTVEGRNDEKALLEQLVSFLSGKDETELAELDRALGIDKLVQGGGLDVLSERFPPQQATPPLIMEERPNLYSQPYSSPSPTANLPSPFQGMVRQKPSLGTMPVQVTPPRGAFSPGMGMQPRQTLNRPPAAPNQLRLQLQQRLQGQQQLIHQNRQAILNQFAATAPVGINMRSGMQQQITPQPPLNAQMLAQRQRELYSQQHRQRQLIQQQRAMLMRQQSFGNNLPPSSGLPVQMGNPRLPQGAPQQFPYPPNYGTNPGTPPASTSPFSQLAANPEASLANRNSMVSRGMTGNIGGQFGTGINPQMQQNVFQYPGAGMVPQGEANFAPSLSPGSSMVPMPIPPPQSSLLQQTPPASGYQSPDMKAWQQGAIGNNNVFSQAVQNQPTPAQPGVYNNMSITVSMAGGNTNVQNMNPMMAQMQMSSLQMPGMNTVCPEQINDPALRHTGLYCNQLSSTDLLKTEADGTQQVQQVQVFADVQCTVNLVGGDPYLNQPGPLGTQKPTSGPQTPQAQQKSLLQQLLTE

The assay has as its target Nuclear receptor coactivator 1 (Homo sapiens) (UniProt Q15788). Kind of assay: SRC1 coactivator transcriptional activity inhibitors, primary screen, cell-based, luminescence (AID 588354).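 Note: 0% = DMSO treated cells and 100% = gossypol at 36 µM.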 As to conditions: HEK293 GAL4-SRC1 luciferase reporter, at 3.6 µM, active compounds read high. In general terms: A reporter such as luciferase makes a cellular process visible.
In the case of `CCC(C)(O)C(=O)OC1C(=O)OC2CC3C(C)=CC(=O)C(O)C3(C)C3C4(O)OCC23C1C(C)C4O` (stereo not given), the inhibition – broadly, the drop in the measured response relative to a control, in per cent – was 95.5% (active).

Take `C[C@]12CC[C@H](O)C[C@H]1CC[C@@H]1C2CC[C@]2(C)[C@@H](C3=CC(=O)OC3)[C@@H](O)C[C@]12O` (stereo not given in full): the inhibition is 53.1% (inactive).

For the molecule `Cc1cccc(-n2c(C)nc3cc(C(=O)N4CCC5(CC4)OCCO5)ccc32)c1`, the inhibition was 7.63% (inactive).

As to `COC(=O)C1=C(c2ccc(Cl)c(C(F)(F)F)c2)C[C@@H]2CC[C@H]1N2C(=O)NC(C)C`, the inhibition was 1.75% (inactive).

For `CCOc1ccc(-c2cc(C)[n+](CCN(CC)CC)c(-c3ccc(OCC)cc3)c2)cc1`, the inhibition was 62% (active).

As to `N[C@@H](Cc1c[nH]c2ccccc12)c1nnc(SCc2c(F)cccc2Cl)o1`, the inhibition is -58.9% (inactive).

As to `CNC(=O)N(C)c1nnc(C(C)(C)C)s1`, the inhibition is -3.52% (inactive).

`CC(=O)OC1C2(CC3N4C(=O)C5(CO)SSC4(CC31O)C(=O)N5C)OC(C)C(C)(C)C2=O` (stereo not given): the inhibition is 23.6% (inactive).

`O=C(COc1ccc2ccccc2c1)N1CCN(Cc2ccncc2)CC1`: the inhibition is -6.36% (inactive).

Turning to `CCC1(C)CC(CCNCc2ccc(N(C)C)cc2)(c2ccc(F)cc2)CCO1` (stereo not given), the inhibition was -23.1% (inactive).

In the case of `COC1C(O)C(C)OC(OC2CCC3(C=O)C(CCC4C3CCC3(C)C(C5=CC(=O)OC5)CCC43O)C2)C1O` (stereo not given), the inhibition is 90.4% (active).

With `CCOC(=O)CC(SP1(=S)OCC2(CCCCO2)C(C2CCCCO2)O1)C(=O)OCC` (stereo not given), the inhibition is -3.46% (inactive).

Turning to `Cc1ccccc1NC(=O)COC(=O)c1cc(C)n(C2CC2)c1C`, the inhibition is -22.1% (inactive).

As to `CC1CCC(N(C)C2CCN(C)CC2)CC1` (stereo not given), the inhibition is 9.39% (inactive).

Regarding `Cn1cc(C(=O)OCC(=O)N2CCCC2)c2ccccc21`, the inhibition was -5.08% (inactive).
